KCNK9 inh = KCNK9 potassium channel inhibitors, primary screen, HEK293 cells, thallium flux. B-score at 10 µM. actives 1.2% (n = 310,000). AID 488922, 2010. Potassium channel subfamily K member 9 (Homo sapiens), Q9NPC2. FluxOR thallium flux fluorescence; hits give low values;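 active = ratio B-score over 3 SD below the library mean, with starting fluorescence within 5 SD of its mean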;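 note: negative B-score means less thallium flux so channel inhibition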
KCNK3 inh = human KCNK3 channel inhibitors, primary screen, CHO cells, FluxOR thallium flux, B-score | B-score at 10 µM | actives 0.84% (n = 340,000) | Potassium channel subfamily K member 3 (Homo sapiens), O14649 | AID 602410, 2012 | FluxOR fluorescence; hits give low values;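 active = B-score under library mean minus 4 SD, starting fluorescence ratio at most library mean plus 5 SD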;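 note: more negative B-score means stronger inhibition of thallium flux through KCNK3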
Kir21 inh = inhibitors of mouse Kir2.1 inward-rectifier potassium channel. HEK293-Kir2.1, FluxOR thallium flux fluorescence; hits give low values. B-score at 10 µM. actives 0.85% (n = 310,000). AID 1672, 2009;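 active = fluorescence ratio B-score at or below minus 3 SD of library scores, with starting-brightness B-score within 2 SD, cut at about -4.2 in these data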;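 note: channel flux triggered by added potassium and thallium sulfate stimulus; B-score of peak minus minimum fluorescence over baseline after thallium stimulus; more negative B-score means stronger Kir2.1 block with less thallium influx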
TMEM16A inh = TMEM16A chloride channel inhibitors, primary screen, cell-based, HTS; AID 588511, 2011; actives 1.2% (n = 310,000); HEK293 TMEM16A/YFP iodide influx fluorescence, ionomycin; normalized B-score (activity score, 25-100; higher = stronger inhibition) at 10 µM; Anoctamin-1 (Mus musculus), Q8BHY3;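 active = ratio plate-corrected score three or more library SD toward inhibition, starting fluorescence score within five deviations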;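 note: score derived from kinetic fluorescence span divided by baseline fluorescence per well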
TMEM16A act = TMEM16A chloride channel activators or potentiators, primary screen, cell-based, HTS | B-score at 10 µM | Anoctamin-1 (Mus musculus), Q8BHY3 | AID 623877, 2012 | actives 0.3% (n = 340,000) | HEK293 TMEM16A/YFP-H148Q/I152L, iodide quench fluorescence; hits give low values;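 active = fluorescence-ratio B-score plate-corrected deviation score at least 3 library SD below zero, with starting fluorescence score within 5 deviations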;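 note: channel opened by trigger with iodide after compound preincubation; score built on the fluorescence ratio of max minus min over baseline; more negative score means more quench and so TMEM16A activation or potentiation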
A number is an active result; n = inactive; x = no result shown. Rows were chosen to be rich in hits. Some 3.5% of all compounds tested hit in one or more screens of this group.

SMILES | KCNK9 inh | KCNK3 inh | Kir21 inh | TMEM16A inh | TMEM16A act
C/C(=N\NC(N)=S)c1ccccc1 | n | n | n | n | n
Cc1cccc(C)c1-n1cccc1/C=C1/C(=N)N2C(=NC1=O)SN=C2S(C)(=O)=O | n | n | n | 25 | n
COc1ccc(OC)c(NC(=O)CN(C)CC(=O)Nc2ccccc2Cl)c1 | n | n | n | n | n
COc1ccc(N=Cc2ccccc2O)cc1 | x | n | x | x | n
COc1ccc(C)cc1Nc1c2c(nc3ccccc13)CCC2 | n | n | -9.3 | n | n
C#CCOCCOCCOCCNc1nc(N2CCN(C(=O)CCCCCCCCCCNC(=O)[C@H](CCCCN)n3cc(CCO)nn3)CC2)nc(N2CCN(C(=O)CCCCCCCCCCNC(=O)[C@H](CCCN=C(N)N)n3cc(C[C@@H](C)CC)nn3)CC2)n1 | x | n | x | 100 | -22
O=C(COCc1cc(-c2ccc3c(c2)OCO3)on1)N1CCN(c2ccccc2)CC1 | n | n | n | n | n
O=C(COC(=O)c1ccco1)Nc1ccc([N+](=O)[O-])cc1Cl | x | n | x | x | -26
CCN(Cc1ccccc1)c1ccc(/C=N/N=C(N)N)cc1 | n | n | -13.9 | 100 | n
CC1=NOC(=O)/C1=C/c1ccc(O)cc1 | n | n | n | n | n
CC(=O)c1cn(CCOc2cc(C)ccc2C)c2ccccc12 | n | n | n | n | n
CCc1ccc(C2C(C#N)=C(N)SC(N)=C2C#N)cc1 | n | n | n | n | n
CCOC(=O)C(Cc1ccccc1)C(=O)c1ccco1 (configuration not stated) | n | n | n | n | n
CCOC(=O)N1CCN(C2CCCN(C(=O)c3cccc(N(C)C)c3)C2)CC1 (configuration not stated) | n | n | n | n | n
Cc1cccc(C)c1OCC(O)CN1CCc2ccccc2C1 (configuration not stated) | n | n | n | n | n
CCc1oc2ccccc2c1C(=O)c1cc(Br)c(O)c(Br)c1 | n | n | n | 100 | n
NS(=O)(=O)c1ccc(CCNC(=O)CNC(=O)COc2ccccc2)cc1 | n | n | n | n | -4.7
Cc1cccc2c1N(C(=O)CN1C(=O)c3ccccc3C1=O)C(C)(C)c1ssc(=S)c1-2 | n | n | n | n | n
Clc1ccccc1N1CCN(Cc2c[nH]c3ccccc23)CC1 | n | n | n | n | n
CCOC(=O)C1=C(C)N=c2s/c(=C\c3ccc(O)c([N+](=O)[O-])c3)c(=O)n2C1c1ccccc1OC (configuration not stated) | n | n | n | 100 | n
COc1ccc(C(=O)/C(=C\c2ccco2)N2C=CC=CC2=C(C#N)C#N)cc1 | n | n | -9.9 | n | n
O=C1Nc2ccccc2C(=O)C1(Cl)Cc1ccccc1 (configuration not stated) | n | n | -5.21 | n | n
CCn1c(CN2CCN(Cc3ccc(C)cc3)C(CCO)C2)nc2ccccc21 (configuration not stated) | n | n | n | n | n
CCOC(=O)COc1ccc2ccccc2c1/C=C/[N+](=O)[O-] | n | n | n | n | n
C#CCOCCOCCOCCNc1nc(N2CCN(C(=O)CCCCCCCCCCNC(=O)[C@H](CCCCN)n3cc(CCCC(=O)O)nn3)CC2)nc(N2CCN(C(=O)CCCCCCCCCCNC(=O)[C@H](CCCN=C(N)N)n3cc(C[C@@H](C)CC)nn3)CC2)n1 | x | n | x | 100 | -16
SMILES | KCNK9 inh | KCNK3 inh | Kir21 inh | TMEM16A inh | TMEM16A act
COc1cccc(-c2nnn(CC(=O)Nc3ccc(C)cc3C)n2)c1OC | n | n | n | 25 | n
C=CCOc1ccc(C2=NO[C@@H]3[C@@H]4C[C@@H]([C@H]5C(=O)N(C)C(=O)[C@@H]45)[C@H]23)cc1 | n | n | n | n | n
CC(C)(CC(=O)O)CC(=O)N1CCN(c2nc3ccc(Cl)cc3s2)CC1 | n | n | n | n | n
CC(=O)N1CCN(c2nc(CC(C)C)c3c(c2C#N)CCC3)CC1 | n | n | n | n | n
COc1ccc(C(=O)COC(=O)CN2C(=O)c3ccccc3C2=O)c(OC)c1 | n | n | n | n | n
CN(C)S(=O)(=O)c1cccc2nsnc12 | n | n | n | n | n
O=C(Nc1ccc(Cl)cc1)C(Cl)C(=O)c1ccccc1 (configuration not stated) | n | n | -11 | n | n
CCc1nc2ccccc2c(C(=O)OCC(=O)Nc2cccc(S(=O)(=O)N3CCOCC3)c2)c1C | n | -9.03 | n | n | n
Cc1cccc(C)c1NC(=O)CN(C)C(=O)c1cccc(NS(=O)(=O)c2ccccc2)c1 | n | n | n | n | n
O=C1OC2(c3ccccc31)c1ccccc1-c1ccccc12 | x | n | x | x | n
NC(=O)c1ccc(NC(=O)CCc2nc3ccccc3s2)cc1 | n | n | n | n | n
CC(C)Oc1ccc(C(=O)Nc2ccc(S(=O)(=O)N3CCN(C)CC3)cc2)cc1 | -7.34 | n | n | n | n
O=C(CN(C(=O)CCC(=O)Nc1ccccn1)c1ccc(F)cc1)NCCc1ccccc1 | n | n | n | n | n
O=C(OCCc1cc2ccccc2c(=O)o1)c1cccc(Br)c1 | x | -8.85 | x | x | n
Brc1nnc2n1-c1ccccc1Sc1ccccc1-2 | n | n | -6 | n | n
O=C(OC1CCS(=O)(=O)c2sccc21)c1ccccc1 (configuration not stated) | n | n | n | n | n
CCn1c(CNc2cccc(Cl)c2)nnc1SCC(=O)OC1CCCCC1 | n | n | -5.1 | n | n
Cc1ccc(S(=O)(=O)N(CC2CO2)c2cccc([N+](=O)[O-])c2)cc1 (configuration not stated) | n | n | -4.9 | n | n
Cc1ccc(NC(=O)C(c2ccccc2)c2ccccc2)c(O)c1 | -7.8 | n | n | n | n
CCOC(=O)N1C2=NC(C(=O)OC)=C(C(=O)OC)[C@@H]3N(Cc4ccccc4)c4ccccc4[C@]23C[C@H]1C(=O)OC | -7.71 | x | n | n | x
Cc1ccc([N+](=O)[O-])cc1NC(=O)C1CCCC1 | n | n | n | n | n
CCCCC(C(=O)OCC)C(N)Cc1ccc(F)cc1 (configuration not stated) | n | n | -4.7 | n | n
CCCCN=c1scc(-c2ccc3c(c2)NC(=O)CO3)n1N=C1CCCC1 | n | n | n | n | n
O=C(CN1C(=O)COc2ccc(S(=O)(=O)N3CCCC3)cc21)NCc1ccccn1 | n | n | n | n | n
C=CCn1c(CSc2nc3ccccc3s2)nnc1SCC(=O)NCc1ccccc1 | n | n | -5.2 | n | n
O=C(NCCCCNC(=O)c1cccs1)c1cccs1 | n | n | n | n | n
O=CNC(n1cnc2c(N3CCOCC3)ncnc21)C(Cl)(Cl)Cl (configuration not stated) | n | n | n | n | -7.18

Screening data as filed in PubChem BioAssay.
